Results: PubChem BioAssay (NCATS)
Inconclusive results are not listed. Unmarked numbers belong to inactive results. Calls follow the shape of the dose curve; as a rule, active = well fitted cell-killing curve with a large enough effect; inconclusive = small, poorly fitted or top-dose-only effect; inactive = flat fitted curve, though single readings scatter.

Test: NCATS anti-infectives library activity on HEK293 viability as a counter-qHTS vs the C. elegans viability qHTS (AID 1745854);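 also: HEK293 cells exposed to compounds for 24 hr before the viability read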
Conditions: HEK293 viability counter-screen; series mostly up to 41.8 µM; activity change, negative = cytotoxicity: at the top concentration
How it was run: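 HEK293 cells (1,500/well) exposed 24 hr at 37C to 1:5 titrations, up to 41.7 uM final; counter-screen to a C. elegans viability qHTS. Viability by CellTiter-Glo luminescence after 10 min at room temperature; digitonin as control.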
% is scaled to controls: 0 for no effect and ±100 for the full control effect.

| SMILES | activity change, negative = cytotoxicity |
| --- | --- |
| CC(=O)OC(C)(C)CCC(=O)[C@](C)(O)C1[C@H](O)C[C@@]2(C)C3CC=C4C(C[C@H](O)[C@@H](O)C4(C)C)[C@]3(C)C(=O)C[C@]12C (stereo partly specified) | -26.3% |
| Cc1ccc(C2Nc3ccccc3C(=O)N2c2ccccc2)s1 (stereo unspecified) | 2.76% |
| O=c1cc(-c2ccc(O)cc2)oc2cc(O)c(O)c(O)c12 | -13.9% |
| O=C(O)/C(S)=C/c1c[nH]c2ccc(F)cc12 | 8.22% |
| C[C@H](NC(=O)[C@H](Cc1ccccc1)NC(=O)OCc1ccccc1)C(=O)CF | -6.23% |
| CCOC(=O)c1c(C)sc(-c2c(-c3ccc(OC)c(F)c3)[nH]c3c2c(=O)[nH]c(=O)n3C)c1O | -11.4% |
| COC(=O)c1cc(O)c(O)c(O)c1 | -19.7% |
| COC(=O)c1cc(OC)c2c(c1-c1c(CO)cc(OC)c3c1OCO3)OCO2 | 1.52% |
| CC(C)=C1C/C=C(\C)CC/C=C(\C)CC1=O | 11.8% |
| COc1cnc(-n2cnc(C)n2)c2c1c(C(=O)C(=O)N1CCN(C(=O)c3ccccc3)CC1)cn2COP(=O)(O)O | -20.7% |
| S=C(S)O[C@H]1C[C@H]2C[C@@H]1[C@@H]1CCC[C@H]21 | -14.1% |
| Cc1nc2ccccc2c(-c2ccc3c(c2)CCCO3)c1C(OC(C)(C)C)C(=O)O (stereo unspecified) | -4.2% |
| COc1ccc(-c2sc(NC(=O)C(C)(C)C)nc2C)cc1S(=O)(=O)Nc1ccc(O)cc1 | -16.1% |
| CCCCCCCCCCCCCCCCOCCCOP(=O)(O)CO[C@H](CO)Cn1ccc(N)nc1=O | -5.25% [at 8.35 µM] |
| O=S(=O)(Cl)c1ccc(-c2ccccc2)cc1 | 9% |
| OC[C@H]1O[C@@H](Oc2c(O)cc(O)cc2/C=C/c2ccc(O)cc2)[C@H](O)[C@@H](O)[C@@H]1O | -11.1% |
